Among all 360,000 compounds or so, about 11,000 (3.1%) were called active. Roughly 2% stayed inconclusive and do not appear here. Cut-off read from the data, not from the text of the source: active = fluorescence intensity above about 16000; inconclusive = no clear call, values can overlap the other calls; inactive = below that. Shown is part of a subset that was picked to be rich in actives.
Assay: compound fluorescence in toxin protease inhibitor counterscreen, primary screen, artefact control for toxin protease inhibitor project, biochemical, multiplex microsphere, HTS (AID 624483)
Settings: compound autofluorescence counterscreen, microsphere flow cytometry; stronger effect = higher value
For `Cc1c(C(=O)Nc2cccc(S(=O)(=O)N3CCOCC3)c2)oc2ccccc12`, the fluorescence intensity was 2760 (inactive). For `CCOC(=O)c1c(C)n(C)c2ccc(OC)c(NS(=O)(=O)CC)c12`, the fluorescence intensity was 2300 (inactive). For `CCOC(=O)C1C(=O)C=C(c2ccc(OC)cc2)CC1c1ccco1` (stereo not drawn), the fluorescence intensity was 2300 (inactive). With `O=C1CCCc2c1[nH]c1ccc(Br)cc21` the fluorescence intensity was 10300 (inactive). For `CC(NC(=O)CN(C)S(=O)(=O)c1ccc(F)cc1)C1CC2CCC1C2` (stereo not drawn), the fluorescence intensity was 3360 (inactive). For `COc1ccc(-n2c(C)cc(C(=O)COC(=O)c3cc(OC)c(OC)cc3NC(=O)c3cccs3)c2C)cc1`, the fluorescence intensity was 2450 (inactive). For `COc1ccc(C2/C=C\CN(S(=O)(=O)c3cccs3)CC(=O)N2Cc2ccc(F)cc2)cc1` (stereo not drawn), the fluorescence intensity was 3100 (inactive). In the case of `CCCCCCCCN1C(=O)[C@H](CC(=O)NCc2cccc3ccccc23)C[C@@]2(C(=O)OC)CCCCC=C12`, the fluorescence intensity was 4630 (inactive). With `CCn1c(SCC(=O)Nc2cc(C)ccc2C)nnc1-c1cnccn1` the fluorescence intensity was 4580 (inactive). In the case of `CC(=O)c1ccc(NC(=O)Cn2c(=O)oc3ccccc32)cc1`, the fluorescence intensity was 3040 (inactive). For `CCOCCCN(C(=O)Cn1nnc(-c2ccc(OC)c(OC)c2)n1)C(CC)C(=O)NC1CCCC1` (stereo not drawn), the fluorescence intensity was 3360 (inactive). With `CCOC(=O)c1ccc(COC(=O)CCc2nc(-c3ccccc3)c(-c3ccccc3)o2)cc1` the fluorescence intensity was 16400 (active). In the case of `Cc1cc(S(=O)(=O)NCC(C)C)ccc1OCC(=O)NC1CC1`, the fluorescence intensity was 5980 (inactive). In the case of `CC1(C(=O)O)CCCN(C(=O)/C=C/c2ccccc2)C1` (stereo not drawn), the fluorescence intensity was 3760 (inactive). In the case of `CC(=O)c1cc2c(cc1NC(=O)CN1CCCCCC1)OCO2`, the fluorescence intensity was 3760 (inactive). For `O=C(NCCS(=O)(=O)N1CCN(c2ccccc2)CC1)c1cc(=O)c2ccccc2o1`, the fluorescence intensity was 2940 (inactive). With `O=C1NC(c2ccccc2)Oc2ccccc21` (stereo not drawn) the fluorescence intensity was 3320 (inactive). For `COc1ccc(-n2c(SCC(=O)Nc3ccc4c(c3)OCO4)nnc2C(C)N2CCCCC2)cc1` (stereo not drawn), the fluorescence intensity was 6740 (inactive). For `CC1(C(=O)NS(=O)(=O)Cc2cccc(Cl)c2)CCN1C(=O)Cc1ccc(Cl)cc1Cl` (stereo not drawn), the fluorescence intensity was 3610 (inactive). In the case of `COc1ccc(C(=O)NCCc2ccc(S(N)(=O)=O)cc2)cc1OC`, the fluorescence intensity was 17500 (active). In the case of `O=C(CSc1nnc(-c2c[nH]c3ccccc23)o1)c1ccccc1`, the fluorescence intensity was 7930 (inactive). With `C=CCNC(=O)c1ccccc1SCc1c(C)noc1C` the fluorescence intensity was 5700 (inactive). In the case of `Cc1cc(C)cc(OCC(=O)Nc2cc(NC(=O)COc3cc(C)cc(C)c3)cc(C(=O)O)c2)c1`, the fluorescence intensity was 3790 (inactive). In the case of `COc1ccccc1CNC(=O)c1cc(-c2cc(F)ccc2OC)n[nH]1`, the fluorescence intensity was 3700 (inactive). In the case of `CCCCC[C@@H]1C=C(C(=O)OCC)[C@H](c2ccccc2)N1S(=O)(=O)c1ccc(C)cc1`, the fluorescence intensity was 6420 (inactive). For `Cn1nnnc1SCC(=O)N1CCN(Cc2ccccc2)CC1`, the fluorescence intensity was 19800 (active). For `O=C(c1cc2ccccc2o1)N1CCN(S(=O)(=O)c2ccc(Cl)s2)CC1`, the fluorescence intensity was 3540 (inactive). In the case of `Cc1cc(=O)oc2c1ccc1ccccc12`, the fluorescence intensity was 3640 (inactive). With `Cc1nn(Cc2ccccc2)c(C)c1C(=O)NCCCN1CCCC1=O` the fluorescence intensity was 3680 (inactive). With `Cc1noc(C)c1C(=O)Nc1ccccn1` the fluorescence intensity was 22800 (active). For `O=S(=O)(NCCc1ccccc1)c1ccccc1`, the fluorescence intensity was 3470 (inactive). With `COc1ccc(OC)c(Cc2nnc(CCC(=O)NC3CCCC3)o2)c1` the fluorescence intensity was 2020 (inactive). In the case of `COc1ccc2c(c1OC)C(=O)OC2Nc1nc(-c2ccccc2)cs1` (stereo not drawn), the fluorescence intensity was 2960 (inactive). With `OC(c1ccccc1)C(CN1CCOCC1)c1ccccc1` (stereo not drawn) the fluorescence intensity was 4580 (inactive). In the case of `O/N=C(\C[n+]1ccccc1)c1ccc(Br)cc1`, the fluorescence intensity was 3050 (inactive). For `COc1cc(OC)cc(C(=O)NCC(=O)OCc2csc(-c3ccccc3)n2)c1`, the fluorescence intensity was 9780 (inactive). In the case of `COCCn1c(C)cc(C2=NNC(=Nc3ccc(F)cc3)SC2)c1C`, the fluorescence intensity was 20800 (active). In the case of `OC[C@@H]1CN(Cc2cccs2)C[C@H](n2cnc3c(NC4CCCC4)ncnc32)O1`, the fluorescence intensity was 4050 (inactive). With `COc1ccc(COC[C@H](CC(C)C)N2CCN(C(=O)c3cccc(C(F)(F)F)c3)CCC2=O)cc1` the fluorescence intensity was 4210 (inactive). For `O=C(COC(=O)c1ccccc1NC(=O)c1ccco1)Nc1ccc2c(c1)OC(F)(F)O2`, the fluorescence intensity was 21800 (active). For `COc1ccc(CCNC(=O)c2ccc3c(c2)NC(=O)C(N2CCOCC2)S3)cc1OC` (stereo not drawn), the fluorescence intensity was 3710 (inactive). For `N#CC1=C(N)Oc2cc(O)ccc2C1C1CCCCC1` (stereo not drawn), the fluorescence intensity was 4810 (inactive). With `COc1ccc(C(=O)NC(=S)Nc2ccccc2N2CCN(S(C)(=O)=O)CC2)cc1OC` the fluorescence intensity was 22100 (active). For `CC(C)NC(=O)C1(C)CCCCN1Cc1cccc(C(F)(F)F)c1` (stereo not drawn), the fluorescence intensity was 3020 (inactive). In the case of `Cc1cc(CNCc2c(C(=O)N(C)Cc3ccccc3)nc3ccccn23)nn1C`, the fluorescence intensity was 2160 (inactive). In the case of `COc1ccc(OCCNS(=O)(=O)Cc2ccccc2)cc1`, the fluorescence intensity was 2820 (inactive). With `Cc1cc(C(=O)OCC(=O)Nc2ccc(F)c(F)c2)c(C)o1` the fluorescence intensity was 21600 (active). For `O=C(Nc1c(Br)cc2c(c1Br)Cc1ccccc1-2)C(F)(F)F`, the fluorescence intensity was 3730 (inactive). For `Cc1ccc(C)c(NC(=O)c2ccc3nccnc3c2)c1`, the fluorescence intensity was 4320 (inactive). With `CC1(C(=O)NS(=O)(=O)c2ccc3ccccc3c2)CCN1C(=O)C1(c2ccc(Cl)cc2)CCC1` (stereo not drawn) the fluorescence intensity was 3400 (inactive). For `COc1ccc(-n2cnnc2SCC(=O)Nc2cccc(S(N)(=O)=O)c2)cc1`, the fluorescence intensity was 5460 (inactive). With `Cc1cccc(OCC(O)Cn2c(N3CCCCC3)nc3c2c(=O)[nH]c(=O)n3C)c1` (stereo not drawn) the fluorescence intensity was 4090 (inactive). In the case of `CC1(C(=O)NCc2cccc3ccccc23)CCN1Cc1ccc(-c2ccccc2)o1` (stereo not drawn), the fluorescence intensity was 3560 (inactive). For `CCOc1ccc(NC(=O)CN(C)C(=O)Cc2sc(C)nc2-c2ccc(F)cc2)cc1OCC`, the fluorescence intensity was 8360 (inactive). In the case of `COc1ccccc1CNS(=O)(=O)c1ccc(C)cc1`, the fluorescence intensity was 3200 (inactive). For `CCOC(=O)c1cc(NC(=O)c2cccnc2)ccn1`, the fluorescence intensity was 3490 (inactive). In the case of `CS(=O)(=O)N1CCN(C(=O)c2cc3ccccc3oc2=O)CC1`, the fluorescence intensity was 20900 (active). With `CCc1ccc(-c2nnn(Cc3nn[nH]n3)n2)cc1` the fluorescence intensity was 20100 (active). For `Clc1ccc(C=NC23CN4CN(CN(C4)C2)C3)cc1`, the fluorescence intensity was 3520 (inactive). In the case of `CCCC(C)C(=O)NCc1ccncc1` (stereo not drawn), the fluorescence intensity was 2180 (inactive). For `COc1ccc(CCNC(=O)COC(=O)/C=C/c2cccs2)cc1OC`, the fluorescence intensity was 3190 (inactive). For `CSc1nc(-c2ccco2)nn1C(=O)CCc1ccccc1`, the fluorescence intensity was 22700 (active). With `O=C(NCCCN1CCCCCC1)c1ccc(N2CCCC2=O)cc1` the fluorescence intensity was 3260 (inactive). For `OC[C@@H]1CN(Cc2ccc(-c3ccccc3)cc2)C[C@H](n2cnc3c(NC4CCCC4)ncnc32)O1`, the fluorescence intensity was 3740 (inactive). In the case of `COC(=O)c1sccc1NC(=O)CC1C(=O)NCCN1C(=O)Nc1ccc(F)cc1F` (stereo not drawn), the fluorescence intensity was 6320 (inactive). For `COCCn1c(SCc2nc3cc(OC)c(OC)cc3c(=O)[nH]2)nnc1-c1ccncc1`, the fluorescence intensity was 3550 (inactive). For `O=C(O)Cc1ccc(NC(=O)c2cccs2)cc1`, the fluorescence intensity was 19700 (active). With `O=S1(=O)CC(N2CCSCC2)CN1Cc1cn(Cc2cccc(Cl)c2)nn1` (stereo not drawn) the fluorescence intensity was 5080 (inactive). For `CC(=O)c1ccc(Nc2nc(C(N)c3ccccc3)cs2)cc1` (stereo not drawn), the fluorescence intensity was 3990 (inactive). In the case of `CS(=O)(=O)c1cccc(-c2ccc3nncn3c2)c1`, the fluorescence intensity was 3880 (inactive). With `COc1ccc(Cl)cc1-c1cc(C(=O)Nc2cc(OC)c(OC)c(OC)c2)[nH]n1` the fluorescence intensity was 3880 (inactive). With `O=S(=O)(NCc1ccccn1)c1ccc(F)cc1` the fluorescence intensity was 11500 (inactive). In the case of `COCCNC(=S)Nc1cc(S(=O)(=O)N2CCOCC2)ccc1N1CCCCC1`, the fluorescence intensity was 3390 (inactive). For `O=C(Nc1nc(-c2ccc3c(c2)OCO3)cs1)c1ccncc1`, the fluorescence intensity was 23200 (active). With `O=C(O)c1cccnc1Sc1ncnc2sc3c(c12)CCC3` the fluorescence intensity was 4510 (inactive). For `COc1ccc(OC)c(NC(=O)C2(C)CCN2C(=O)Cc2ccccc2)c1` (stereo not drawn), the fluorescence intensity was 3710 (inactive). For `CCCCCCOC(=O)NCC(O)c1ccccc1` (stereo not drawn), the fluorescence intensity was 17600 (active). In the case of `CC(C)(C)N1C(=O)c2c(C(=O)OCc3ccccc3)[nH]c(-c3ccccc3)c2C1=O`, the fluorescence intensity was 5800 (inactive). In the case of `COCCCNC(=O)c1ccc(-c2c(C)noc2C)c2ccoc12`, the fluorescence intensity was 3520 (inactive). For `CCc1nc2c(OCCOc3ccccc3)cccn2c1N(C)C(=O)c1cccs1`, the fluorescence intensity was 3880 (inactive). For `O=S(=O)(N1CCCCC1)N1CCNCC1`, the fluorescence intensity was 9990 (inactive). In the case of `Cc1ccc(-n2nc(N)c3c(=O)oc(N(C)C)nc32)cc1`, the fluorescence intensity was 23400 (active). In the case of `CCOC(=O)C1CCN(C(=O)Cc2c(C(=O)O)[nH]c3ccccc23)CC1`, the fluorescence intensity was 24500 (active). For `CCN(CC)C(=O)C1CCCN(Cc2cccc(Cl)c2)C1` (stereo not drawn), the fluorescence intensity was 2940 (inactive). With `CCOC(=O)[C@]12CCC=C1N(Cc1cccc3ccccc13)C(=O)[C@H](CC(=O)NCc1cccc(C(F)(F)F)c1)C2` the fluorescence intensity was 4120 (inactive). With `C(=N/N1CCN(c2ccccc2)CC1)/c1cccs1` the fluorescence intensity was 23100 (active). For `CC(C)(C)S(=O)(=O)N1Cc2cc(CO)cc(CCO)c2[C@H]1CCO`, the fluorescence intensity was 3670 (inactive). For `CCn1c2ccccc2c2cc(NC(=S)N3CCOCC3)ccc21`, the fluorescence intensity was 2580 (inactive). For `CCn1c(O)c2ccc(C(=O)N=NC(=O)c3cccnc3)cc2c1O`, the fluorescence intensity was 22400 (active). In the case of `CCNC(=O)C1(C)CCN(C(=O)c2ccccc2)C1` (stereo not drawn), the fluorescence intensity was 3880 (inactive). In the case of `COC(=O)c1ccc(OC(=O)c2cnccn2)cc1`, the fluorescence intensity was 4650 (inactive). With `Brc1ccc(-c2noc(-c3ccccc3)n2)o1` the fluorescence intensity was 4610 (inactive). With `Cc1ccc(/C=N/NC(=O)Cn2ccc(C(F)(F)F)n2)o1` the fluorescence intensity was 2150 (inactive). For `COc1ccc(C(=O)N2CCCCC2c2cc(C(=O)Nc3ccccc3)no2)cc1` (stereo not drawn), the fluorescence intensity was 3670 (inactive). For `CC1=C(C(=O)Nc2ccc(Cl)cc2)C(c2ccco2)NC(=O)N1` (stereo not drawn), the fluorescence intensity was 21000 (active). In the case of `CC1(C)CC(N(Cc2ccccc2)C(=O)Cc2ccccc2)CCO1` (stereo not drawn), the fluorescence intensity was 4030 (inactive). For `COc1ccc(CCn2c(O)c(C=NCCCn3ccnc3)c(=O)[nH]c2=O)cc1OC`, the fluorescence intensity was 22700 (active). With `O=C(N1CCOCC1)N1CCOCC1` the fluorescence intensity was 21400 (active).
